# ± gives the standard deviation of the averaged measurements. Whole data set: some 33,000 sequences, median “E-score (rank enrichment, -0.5 to 0.5)” near -0.0068, cut for the highest 2% near 0.24. The sample holds the highest values, similar sequences and a random draw of the others, so the mix is not that of the screen.
# Test system: muMax20 (Max(13-93) K31hArg/K57hArg, M65Nle)
# Assay: PBM 8-mer E-score (E-score (rank enrichment, -0.5 to 0.5)); higher = stronger preferential binding
# Description: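 Protein binding microarray (universal PBM chip covering all 10-mers in fixed probe flanks) with chemically synthesized human Max(13-93) bHLH-LZ analogs (not full-length Max) bearing noncanonical residues (hArg, Tha, Aib, Nle at 65) and aromatic Cys staples. Read-out per 8-mer (and its reverse complement): E-score (rank-based enrichment, -0.5 to 0.5) and Z-score of median probe intensity.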
row,Sequence,PBM 8-mer E-score
1,AACCACGA,0.141 ± 0.09
2,CGCAACAC,0.0683 ± 0.035
3,AAAGATGT,0.203 ± 0.0026
4,GAGATGTA,0.104 ± 0.017
5,AATATATC,0.0912 ± 0.07
6,CATTTTAC,0.188 ± 0.026
7,AACTGGCG,-0.0858 ± 0.061
8,AACATTGT,0.236 ± 0.013
9,ACTATATA,0.235 ± 0.028
10,AGTAATAA,0.271 ± 0.0094
11,CATGTGGG,0.309 ± 0.033
12,GTACAAAA,0.2859 ± 0.0025
13,ATATCGCG,0.0599 ± 0.043
14,GATCCCGA,-0.329 ± 0.0063
15,CCTTTACA,0.173 ± 0.094
16,ATTTTGAG,0.111 ± 0.012
17,AGCTCCTA,-0.251 ± 0.015
18,TCTAAACA,0.16 ± 0.033
19,GGGCTTGA,-0.165 ± 0.025
20,ATACATTG,0.125 ± 0.013
21,CTCGGGTC,-0.292 ± 0.04
22,CATCGGGC,-0.209 ± 0.08
23,CGGTCGGC,-0.2874 ± 0.0021
24,AGTGTGTA,0.121 ± 0.0059
25,GGGTACAA,0.0175 ± 0.13

row,Sequence,PBM 8-mer E-score
1,CCTAGACA,-0.0468 ± 0.14
2,CATAGTAA,0.163 ± 0.055
3,GACCACAC,0.0455 ± 0.029
4,GCACCCGA,-0.265 ± 0.009
5,CCACCCCA,0.261 ± 0.066
6,CTATGATA,-0.0149 ± 0.015
7,CATATGAA,0.0777 ± 0.049
8,ACACCGAT,-0.183 ± 0.16
9,CACCAGGG,-0.137 ± 0.034
10,TCACGTAA,0.0827 ± 0.0065
11,CTTAACAC,0.149 ± 0.092
12,GGTGGTAA,0.0953 ± 0.084
13,AGGTGGTG,0.0398 ± 0.076
14,CTGTGATA,-0.0301 ± 0.17
15,ACGTTTGG,-0.00749 ± 0.048
16,CCATTAAC,0.239 ± 0.015
17,AACTTACG,0.0512 ± 0.088
18,GCGGCTGA,-0.177 ± 0.019
19,ACAATAAA,0.275 ± 0.025
20,ATTAAAAC,0.269 ± 0.022
21,ATCACATG,0.296 ± 0.11
22,ACCTATGA,-0.136 ± 0.034
23,CTGTAGGC,-0.151 ± 0.011
24,AATGACAC,0.161 ± 0.056
25,AATGAATA,0.275 ± 0.093

row,Sequence,PBM 8-mer E-score
1,AGCAAATG,0.0747 ± 0.051
2,ACAGGTGA,0.264 ± 0.062
3,GCCGACAA,-0.268 ± 0.068
4,AATCACAG,-0.113 ± 0.046
5,AGCAGTAT,0.109 ± 0.0063
6,CACGTGGC,0.442 ± 0.068
7,AAAGCTGA,0.275 ± 0.086
8,CGAGTACC,-0.134 ± 0.016
9,ATAAAGAA,0.264 ± 0.018
10,AGAATCGA,-0.018 ± 0.077
11,ATAACATG,0.199 ± 0.064
12,GATCCGAA,-0.13 ± 0.057
13,ACACGTGG,0.446 ± 0.062
14,AACCCGGA,-0.327 ± 0.033
15,TTAAACAA,0.0932 ± 0.11
16,ATGTGTAG,0.239 ± 0.068
17,AAAACGGC,0.3 ± 0.099
18,ACGTGTAT,0.386 ± 0.031
19,GTCGTACA,0.242 ± 0.13
20,ATATACTC,0.128 ± 0.077
21,ATACCTAC,0.129 ± 0.12
22,CGGCTACC,-0.274 ± 0.058
23,ATAAGGAC,0.0929 ± 0.069
24,CTATCGTC,-0.0258 ± 0.024
25,TAAATGAA,0.114 ± 0.11

row,Sequence,PBM 8-mer E-score
1,AGCCAGCC,-0.293 ± 0.06
2,ATGACACG,0.238 ± 0.041
3,AAACCGTC,-0.172 ± 0.074
4,GCGAAATA,0.104 ± 0.11
5,ATACTTCA,0.0693 ± 0.032
6,CTAAAGTC,-0.208 ± 0.11
7,ACACGTAG,0.0342 ± 0.052
8,ATATAGTA,0.281 ± 0.048
9,AAGTGGAT,0.00777 ± 0.081
10,AAAGCTGG,0.0179 ± 0.046
11,CCCTTATA,0.199 ± 0.086
12,AACTACAA,0.0818 ± 0.066
13,AATAAACA,0.171 ± 0.075
14,ATAACGTC,0.121 ± 0.0034
15,GGACGTGA,-0.122 ± 0.048
16,ATCGCGGG,-0.145 ± 0.056
17,GATACAAA,0.0222 ± 0.023
18,TACCCCAA,0.157 ± 0.005
19,CTTGGAGC,-0.103 ± 0.13
20,TGTGCACA,0.221 ± 0.046
21,ATCCTAGC,0.247 ± 0.0046
22,ACGTGAAA,0.249 ± 0.083
23,AAACGAGT,0.044 ± 0.013
24,TTACAAAA,0.126 ± 0.043
25,CCCCCGCC,-0.0877 ± 0.065

row,Sequence,PBM 8-mer E-score
1,GTTAGAAC,-0.0507 ± 0.042
2,ACGCTACA,0.255 ± 0.047
3,CTATATTA,0.199 ± 0.042
4,AATAATGC,0.1872 ± 0.0018
5,CCACATGC,0.217 ± 0.057
6,CTATGCCC,-0.0261 ± 0.02
7,CCTGCTGC,-0.107 ± 0.061
8,AAGTAGCC,-0.0862 ± 0.0056
9,CATGTCTC,0.256 ± 0.015
10,AGGATGCG,-0.118 ± 0.034
11,CTGAGCAC,-0.0319 ± 0.049
12,AATGACCC,0.074 ± 0.021
13,CACGCGGC,0.281 ± 0.064
14,AATGCGTA,0.0783 ± 0.035
15,CATGTGAG,0.216 ± 0.059
16,ATACGTAC,0.188 ± 0.074
17,CCCAAATA,0.176 ± 0.061
18,CAAAACCC,0.145 ± 0.0083
19,ATAGAATG,0.138 ± 0.018
20,ACGTGTCA,0.278 ± 0.094
21,AACGTGAC,0.155 ± 0.0051
22,AAACGGCC,0.294 ± 0.093
23,CTCTCTCA,-0.0954 ± 0.052
24,GGGAACGA,-0.0255 ± 0.026
25,AGTTACCC,-0.029 ± 0.015

row,Sequence,PBM 8-mer E-score
1,GACGCTAA,-0.13 ± 0.072
2,ATGCATCA,0.276 ± 0.059
3,GTTGAACA,0.031 ± 0.035
4,ACTATGTG,0.109 ± 0.069
5,CTCGAGGA,-0.0146 ± 0.017
6,ATTAATTC,0.219 ± 0.0076
7,AACAAATA,0.24 ± 0.0093
8,GAGGACCC,-0.228 ± 0.037
9,CAAGAAAC,0.177 ± 0.047
10,CGTTATAG,0.262 ± 0.046
11,CCCGCCCG,-0.0341 ± 0.0082
12,AACAACAA,0.243 ± 0.0063
13,TTATATAA,0.274 ± 0.062
14,AACAAGTA,0.101 ± 0.0032
15,AAATCAAA,0.2624 ± 0.00016
16,ATCTACTG,-0.00673 ± 0.085
17,ACGCGTGC,0.253 ± 0.042
18,CTATAAGC,-0.00153 ± 0.018
19,CCGTGTCG,-0.1658 ± 0.00081
20,CGCCTATA,-0.0178 ± 0.0095
21,ACTACATC,0.224 ± 0.007
22,AAAGACGA,0.246 ± 0.0064
23,CTAACATC,0.042 ± 0.045
24,ATCTCAAG,-0.0469 ± 0.0077
25,GCACGTCC,-0.0223 ± 0.063

row,Sequence,PBM 8-mer E-score
1,CGCATCTA,0.176 ± 0.0097
2,CAAATGTA,0.195 ± 0.11
3,CCATGGTA,0.143 ± 0.12
4,ATTTCATC,0.17 ± 0.077
5,AAGACCCT,0.0269 ± 0.086
6,CAATGTAC,0.115 ± 0.019
7,ATGGCATG,0.0857 ± 0.18
8,ACCCACCA,0.0656 ± 0.034
9,GCACATGC,0.166 ± 0.06
10,AATAGAAC,0.0563 ± 0.077
11,ATTATTAC,0.255 ± 0.028
12,ATGCGGAG,0.00298 ± 0.056
13,ATTGACTA,-0.0128 ± 0.0061
14,GATGATTA,0.0475 ± 0.008
15,CATAATAG,0.229 ± 0.017
16,CACATAAA,0.2193 ± 0.00038
17,CTAGTAAA,0.0505 ± 0.014
18,CCGTCGTC,-0.109 ± 0.011
19,TCCACGCA,0.0588 ± 0.069
20,ATGCCCGG,-0.241 ± 0.076
21,GAGGGGCC,-0.0409 ± 0.045
22,ACATTTAG,0.136 ± 0.066
